Results reported in PubChem BioAssay (NCATS).
Calls of active or inactive are those of the source. The call rests on the fitted dose curve.

target: Glucocorticoid receptor (Homo sapiens) (UniProt P04150); experiment: GR-EFC Redistribution (AID 451); settings: CHO-K1 GR-EFC translocation, beta-gal luminescence, 2 h
Text: NIH Molecular Libraries Screening Centers Network [MLSCN]
NIH Chemical Genomics Center [NCGC]
The glucocorticoid receptor (GR) is a cytoplasmic receptor that belongs to the nuclear receptor family of ligand-dependent transcription factors. Upon glucocorticoid binding to its receptor, the glucocorticoid-GR complex translocates into the nucleus, where it binds as a dimer to specific DNA sequences (glucocorticoid response elements), enhancing or suppressing transcription of a wide variety of glucocorticoid-responsive genes. In addition to their important roles in normal physiology and metabolism, glucocorticoids are administered exogenously as treatments for a wide variety of allergic, autoimmune, and neoplastic conditions. Identification of compounds that modulate aspects of GR signalling would be useful in dissecting glucocorticoid response pathways as well as developing GR modulators with more targeted clinical effects.
Traditionally, GR modulators have been identified using receptor binding or direct transactivation assays. However, assays for glucocorticoid-dependent nuclear translocation can also be used to screen for compounds affecting GR signaling.
Immunocytochemical staining has been used to assay for GR translocation, but is not suitable for high throughout screening due to the multiple reagent addition and wash steps required. Recently, a novel cell-based GR assay in Enzyme Fragment Complementation (EFC) format was developed by DiscoveRx (Fremont, CA). The assay uses EFC of b-galactosidase (b-gal) as an indicator of GR-translocation in engineered CHO-K1 biosensor cells. The enzyme acceptor (EA) fragment of b-gal resides in the nucleus , as designed through the use of a proprietary set of sequence additions and modifications. The small peptide enzyme donor (ED) fragment of b-gal is fused directly to the C-terminus of GR, and is localized in the cytoplasm is the absence of receptor signaling. Upon binding to a GR ligand, the complex translocates to the nucleus, where intact enzyme activity is restored by complementation and b-gal activity is detected. We optimized this GR-EFC assay in homogenous 1536-well plate assay format for high throughput screening.
NCGC Assay Protocol Summary:
CHO-K1 cells stably expressing NLS-enzyme acceptor fragment (EA) of b-gal and GR-enzyme donor (ED) fragment of b-gal were maintained in F12 medium (Invitrogen, Carlsbad, CA) at 37 Celsius degrees under a humidified atmosphere containing 5% CO2 and 95% air. The medium contained 10% FBS, 2 mM L-glutamine, 50 U/ml penicillin 50 ug/ml streptomycin, and 250 ug/ml hygromycin and 500 ug/ml G418 (Invitrogen).
GR-translocation was measured beta-gal enzyme activity using the PathHunter Detection Kit containing cell membrane permeablizing reagent and beta-gal substrate (DiscoveRx, Fremont, CA). All compounds were screened as titrations from 0.6 nM to 46 uM final concentration. The assay was performed in 1536-well format as follows:
5 uL cell suspension (1,000 cells)/well
Incubation at 37 Celsius degrees for two hours
1.25 uL 1X detection buffer from the kit supplied by DiscoveRx
Incubation at room temperature for one hour
Read plate in luminescence mode in ViewLux plate reader (PerkinElmer)
Keywords: NIH Roadmap, MLSCN, MLI, MLSMR, GR-EFC, GREFC, qHTS, NCGC
Potency means the concentration at half of the fitted maximal effect.

Chain of Glucocorticoid receptor (Homo sapiens) (P04150 whole entry, looked up): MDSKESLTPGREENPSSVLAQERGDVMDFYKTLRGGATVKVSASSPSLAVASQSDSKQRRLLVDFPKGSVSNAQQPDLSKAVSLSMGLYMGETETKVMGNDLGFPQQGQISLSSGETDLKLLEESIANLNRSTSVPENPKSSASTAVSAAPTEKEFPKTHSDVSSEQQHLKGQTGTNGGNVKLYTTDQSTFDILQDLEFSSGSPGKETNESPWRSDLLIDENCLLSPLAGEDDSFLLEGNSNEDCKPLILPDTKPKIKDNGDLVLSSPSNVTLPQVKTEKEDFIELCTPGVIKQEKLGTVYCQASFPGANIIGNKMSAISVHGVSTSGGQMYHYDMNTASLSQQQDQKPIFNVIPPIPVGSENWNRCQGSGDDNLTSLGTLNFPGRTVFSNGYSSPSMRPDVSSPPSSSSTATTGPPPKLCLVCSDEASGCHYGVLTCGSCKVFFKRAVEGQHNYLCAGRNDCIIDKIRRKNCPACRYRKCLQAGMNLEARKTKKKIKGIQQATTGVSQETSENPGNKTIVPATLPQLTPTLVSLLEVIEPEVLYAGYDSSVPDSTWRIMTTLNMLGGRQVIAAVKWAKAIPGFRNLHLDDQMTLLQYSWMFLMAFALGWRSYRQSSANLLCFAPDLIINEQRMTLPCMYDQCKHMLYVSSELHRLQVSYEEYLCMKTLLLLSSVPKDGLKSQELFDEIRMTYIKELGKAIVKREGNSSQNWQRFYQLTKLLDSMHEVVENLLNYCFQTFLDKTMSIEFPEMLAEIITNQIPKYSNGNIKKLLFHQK

SMILES	Potency
CCCc1c(-c2ccc(O)cc2)nn(-c2ccc(O)cc2)c1-c1ccc(O)cc1	> 46 µM (inactive)
CC(=O)N[C@@H](Cc1c[nH]c2ccccc12)C(=O)OCc1cc(C(F)(F)F)cc(C(F)(F)F)c1	> 46 µM (inactive)
O=c1[nH]c(=O)c2nc3ccccc3nc2[nH]1	> 46 µM (inactive)
O=c1onc2n1-c1cc(Br)ccc1OC2	> 46 µM (inactive)
C[C@H](NC(=O)/C(C#N)=C/c1ccc(O)c(O)c1)c1ccccc1	> 46 µM (inactive)
O=c1onc2cnc3ccccc3n12	> 46 µM (inactive)
N#C/C(=C\c1ccc(O)c(O)c1)C(=O)NCCc1ccccc1	> 46 µM (inactive)
NCCCCN=C(N)N	> 46 µM (inactive)
COc1cc(CNC(=O)CCCCCCC(C)C)ccc1O	> 46 µM (inactive)
CN1CCN(c2nc3cc(C(F)(F)F)ccc3n3cccc23)CC1	> 46 µM (inactive)
O=C(O)c1ccccc1Nc1ccccc1	> 46 µM (inactive)
O=C(O)c1cc2cc(F)ccc2[nH]1	> 46 µM (inactive)
N=C(N)c1ccc(OCCCCCOc2ccc(C(=N)N)cc2)cc1 (tested in a mixture with another compound)	> 46 µM (inactive)
COc1ccc(NC(=O)c2ccc(-c3ccc(-c4noc(C)n4)cc3C)cc2)cc1N1CCN(C)CC1	> 46 µM (inactive)
O=C(O)C1=CCCNC1	> 46 µM (inactive)
C[C@](Cc1ccc(O)c(O)c1)(NN)C(=O)O	> 46 µM (inactive)
CC(=O)C(C)=O	> 46 µM (inactive)
COc1ccccc1N1CCN(CCN(C(=O)c2ccc(F)cc2)c2ccccn2)CC1	> 46 µM (inactive)
C=CCn1c(=O)c2c(nc(-c3ccc(S(=O)(=O)O)cc3)n2C)n(C)c1=O	> 46 µM (inactive)
CCCCCCCCCCC/C=C\C(C)(C)/C=C\CCCC(=O)O	> 46 µM (inactive)

SMILES	Potency
CC[C@@H]1Cc2cc(O)ccc2C2=C1c1ccc(O)cc1C[C@H]2CC	> 46 µM (inactive)
O=C(O)C1=CCNCC1	> 46 µM (inactive)
CC(C)(C)c1cc(/C=C(\C#N)C(N)=S)cc(C(C)(C)C)c1O	> 46 µM (inactive)
C[C@H](O)C(=O)C1=Nc2c(nc(N)[nH]c2=O)NC1	> 46 µM (inactive)
CCSC(=N)N	> 46 µM (inactive)
O=C(O)/C(=C/c1c(C(=O)O)[nH]c2cc(Cl)cc(Cl)c12)c1ccccc1	> 46 µM (inactive)
CCC(=O)N1CCN(C(=O)c2ccccc2)CC1	> 46 µM (inactive)
CCCCCC[C@@H]([C@@H](C)O)n1cnc2c(N)ncnc21	> 46 µM (inactive)
NS(=O)(=O)c1cccc2c1c([N+](=O)[O-])cc1nc(O)c(O)nc12	> 46 µM (inactive)
N=C(N)SCCN	> 46 µM (inactive)
COc1cc(CC(=O)O)ccc1O	> 46 µM (inactive)
COc1cc2c(CCNC(C)=O)c[nH]c2cc1O	> 46 µM (inactive)
O=C(O)Cc1c[nH]c2ccc(O)cc12	> 46 µM (inactive)
Oc1cc(O)c2c(c1)O[C@H](c1ccc(O)c(O)c1)[C@@H](O)C2	> 46 µM (inactive)
N[C@@H](CS(=O)O)C(=O)O	> 46 µM (inactive)
O=c1[nH]c(=S)[nH]c(-c2ccccc2)c1Cc1c(O)ccc2ccccc12	> 9.22 µM (inactive)
CCCC(=O)NCCc1c2n(c3ccc(OC)cc13)CCCc1ccccc1-2	> 46 µM (inactive)
O=[N+]([O-])c1cccc2c(Br)[nH]nc12	> 46 µM (inactive)
O=c1[nH]ccc2c(O)cccc12	> 46 µM (inactive)
CC(C)(CO)Cc1cc(C(C)(C)C)c(O)c(C(C)(C)C)c1	> 46 µM (inactive)
